# High-throughput results (PubChem)
# Shown are actives, neighbours in structure and some others; about 7.5% of the full set was active somewhere.
# KinaseGlo FLuc: Counterscreen for Luciferase (Kinase-Glo TM) Inhibition; Kinase-Glo luciferase, ATP luminescence, 8 min; Potency, µM (series often up to 38.3 µM), inactives show at the highest dose activity change, negative = inhibition, most hits filed as inhibitors; hit rate 0.28% among 200,000; AID 1379, 2008; note: % is set by controls: 0 for no effect and ±100 for the full control effect; nearly all actives have a fitted effect of over 60% in size
#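 Inhibition of Kinase-Glo luciferase light generation was assessed at 10 uM ATP in pH 7.2 imidazole buffer, with luminescence measured after eight minutes at ambient temperature.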
# ELG1 genotox: qHTS screen for small molecules that induce genotoxicity in human embryonic kidney (HEK293T) cells expressing luciferase-tagged ELG1. HEK293T ELG1-luciferase reporter, luminescence, 16 h. Potency, µM (titrated, usually from 46 µM), for the others: at the top dose activity change, positive = activation, actives largely listed as activators. hit rate 1.3% among 330,000. AID 504466, 2011; note: % of control where 0% means no effect; nearly all actives have a fitted effect of over 60% in size
#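 Luminescence read-out: rising ELG1-luciferase signal, reflecting elevated ELG1 protein under genetic stress, flags genotoxic compounds. Cells were treated for 16 hr at 37 °C before ONE-Glo detection.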
# Rab9 prom act: qHTS Assay for Rab9 Promoter Activators; Huh7 Rab9 promoter-luciferase reporter, luminescence, 24 h; hit rate 2.8% among 320,000; Potency, µM (doses to about 9.22 µM), without a hit: at the highest dose activation, negative = inhibition, hits mostly activators; AID 485297, 2010; note: % of control where 0% means no effect; nearly all actives have a fitted effect of over 60% in size
#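 Luminescence from Amplite-detected luciferase (10 minutes, ambient) reports Rab9 promoter activation. Before that, stable Rab9-luciferase Huh7 cells (1500/well, reduced-serum OP-MEM I plus 10% FBS) were exposed to compound for 24 hours at 37C.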
# NPC1 promoter act: qHTS Assay for NPC1 Promoter Activators; Huh7 NPC1 promoter luciferase reporter, 24 h; Potency, µM (series often up to 9.22 µM), without a hit: top-dose activation, actives largely listed as activators; hit rate 2.4% among 320,000; AID 485313, 2010; note: % of control where 0% means no effect; nearly all actives have a fitted effect of over 60% in size
#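 Cells: Huh7 expressing luciferase under the NPC1 promoter, 1500/well. Seeded 2 h, compound added, incubated 24 h at 37 °C. Luciferase reagent, 10 min ambient, then luminescence.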
# SMN2 splice enh: qHTS Assay for Enhancers of SMN2 Splice Variant Expression; HEK293 SMN2-luciferase splicing reporter, luminescence, 30-36 h; hit rate 2.8% among 210,000; Potency, µM (highest dose often 46.1 µM), inactives show at the highest dose activity change, positive = activation, usual class: activators; note: % of control where 0% means no effect; nearly all actives have a fitted effect of over 55% in size
#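 HEK293 cells carry an SMN2 […]–luciferase reporter in which exon 7 inclusion puts luciferase in frame. Cells were plated 10-12 h before compound addition, then incubated 30-36 h at 37C. ONE-Glo luminescence was read; sodium butyrate at 4.5 mM final served as control.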
# FLuc modulator: qHTS profiling assay for firefly luciferase inhibitor/activator using purifed enzyme and Km concentrations of substrates (counterscreen for miR-21 project); purified FLuc, Km substrates, luminescence inhibition; Luciferin 4-monooxygenase (Photinus pyralis), P08659; hit rate 6.9% among 360,000; Potency, µM (top dose mostly 57.5 µM), for inactives: at the top dose activity change, negative = inhibition, usual class: inhibitors;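 note: plate controls were vehicle for no effect and reference inhibitor for full effect; nearly all actives have a fitted effect of over 55% in size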
# Target sequence (P08659 whole entry, looked up): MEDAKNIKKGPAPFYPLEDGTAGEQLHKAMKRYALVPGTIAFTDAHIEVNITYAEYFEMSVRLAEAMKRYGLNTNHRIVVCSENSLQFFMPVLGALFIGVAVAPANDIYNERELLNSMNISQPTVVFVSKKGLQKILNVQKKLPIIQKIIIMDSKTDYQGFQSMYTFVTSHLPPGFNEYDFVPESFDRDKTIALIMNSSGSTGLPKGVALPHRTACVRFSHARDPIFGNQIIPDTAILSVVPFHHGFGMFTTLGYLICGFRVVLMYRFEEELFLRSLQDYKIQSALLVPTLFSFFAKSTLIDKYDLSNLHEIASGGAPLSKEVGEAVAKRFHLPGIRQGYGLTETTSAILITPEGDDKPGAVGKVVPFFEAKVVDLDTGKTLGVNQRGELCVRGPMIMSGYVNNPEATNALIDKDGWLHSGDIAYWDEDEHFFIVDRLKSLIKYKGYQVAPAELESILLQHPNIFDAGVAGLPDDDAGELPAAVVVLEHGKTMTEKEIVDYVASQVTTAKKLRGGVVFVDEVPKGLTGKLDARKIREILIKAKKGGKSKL
#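 Purified P. pyralis luciferase, 10 nM final, with Km-level 10 uM D-luciferin and 10 uM ATP in 50 mM Tris acetate pH 7.5, 10 mM Mg acetate, 0.01% Tween-20, 0.05% BSA; 6-point qHTS titration about 60 µM downward; luminescence read.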
# An asterisk follows results filed as active; ? = inconclusive; · = no result shown; [ ] = dose if it differs, or a comment. Calls come from the whole dose curve; as a rule, active = well fitted curve in the direction sought with a large enough effect; inconclusive = small, poorly fitted or top-dose-only effect, or another doubt; inactive = no such curve, though single readings can be large; an effect the other way counts as inactive or inconclusive. Potency is the fitted concentration of half-maximal effect.
SMILES,KinaseGlo FLuc,ELG1 genotox,Rab9 prom act,NPC1 promoter act,SMN2 splice enh,FLuc modulator
O=C1/C(=C/c2cccc(Cl)c2)CSc2sccc21,·,-1.8%,-2.0%,-0.9%,·,1.2%
CC(C)n1nc(C(=O)OCC(=O)c2c[nH]c3ccccc23)c2ccccc2c1=O,14.6%,-7.1%,1.3%,-3.0%,8.5%,?
CC1CN(C(=O)c2cc([N+](=O)[O-])cc([N+](=O)[O-])c2)CC(C)O1 (configuration not stated),-4.7%,?,3.16µM*,?,·,15.1µM*
COc1ccc(-c2nc(C#N)c(NC(C)C)o2)cc1,-2.8%,27.0%,?,?,5.2%,13.5µM*
Cc1ccccc1CSc1ncc(Cl)c(C(=O)Nc2nc3ccc(F)cc3s2)n1,·,·,·,·,3.5%,-8.7%
CC(C)c1ccc(Cn2ccc3c4c(N)nc(NC5CC5)nc4ccc32)cc1,0.1%,·,·,·,·,·
CCc1ccc(N=C2N=C(N)c3ccccc32)cc1,10.7%,?,28.8%,-2.8%,?,2.69µM*
Cc1ccccc1OCC(=O)Nc1nnc(-c2ccco2)s1,·,1.7%,-1.7%,-1.2%,·,-1.7%
Cc1cc2nc(-c3cccc(NC(=O)CSc4ccc(Cl)cc4)c3)oc2cc1C,·,·,·,·,1.4%,1.9µM*
CCOC(=O)CCN1CCN(C(=O)c2ccc(-n3c(=O)c(=O)[nH]c4ccccc43)cc2)CC1,1.9%,·,·,·,·,·
COC(=O)c1ccc(COc2ccc(Cl)cc2)o1,·,8.0%,20.4%,15.7%,·,?
COc1ccc(-c2cc(C(=O)N3CCCC(C(F)(F)F)C3)c3ccccc3n2)cc1OC (configuration not stated),·,-16.5%,0.7%,-0.9%,·,?
CCS(=O)(=O)c1ccc2oc(Nc3cc(Cl)ccc3OC)nc2c1,·,9.5%,0.1%,-2.4%,·,?
COc1ccc(-c2csc(Nc3ccc(C)cn3)n2)cc1OC,5.0%,-0.9%,?,4.2%,-18.6%,16.9µM*
CN(C)c1ncc2ncc(=O)n(Cc3cccs3)c2n1,-2.2%,·,·,·,-0.3%,·
O=c1cc(-c2ccc(C3CCCCC3)cc2)[nH][nH]1,-0.8%,16.6%,1.1%,3.8%,8.9%,10.7µM*
CCOc1ccc(-c2cc(CCCC(=O)NCCC(C)C)no2)cc1,-0.1%,4.2%,25.4%,16.8%,-11.9%,6.01µM*
COc1ccccc1NC(=O)c1ccc(-c2ccccc2F)o1,0.4%,7.6%,?,18.1%,?,-8.2%[2.3 µM]
O=C(Nc1ccc(Cl)cn1)c1ccc(COc2ccccc2Br)o1,6.5%,5.0%,?,27.9%,12.6µM*,?
O=C(N/N=C/c1ccco1)c1ccc(NC(=O)c2ccccc2Cl)cc1,1.0%,-0.8%,1.2%,1.1%,1.9%,4.5%
O=C(c1cccn1-c1nnc(N2CCCC2)s1)N1CCN(c2ccccc2)CC1,·,·,·,·,·,-0.8%
CC(C)(C)S(=O)(=O)c1cnc(-c2ccccn2)nc1N,·,1.6%,23.6%,1.9%,·,-13.3%
CCOc1ccc(C(=O)c2oc3ccccc3c2NC(=O)c2cc(=O)c3ccc(C)cc3o2)cc1,·,·,·,·,?,0.4%
Cc1cc(C)nc(NC(=NCCc2c[nH]c3ccccc23)NC(=O)c2ccco2)n1,-0.5%,-24.4%,-3.4%,9.4%,-13.6%,-0.3%
CCn1c(SCC(=O)Nc2ccc(N3CCOCC3)c(Cl)c2)nnc1-c1ccc(N)cc1,1.0%,2.5%,1.7%,1.6%,-16.3%,13.5µM*
SMILES,KinaseGlo FLuc,ELG1 genotox,Rab9 prom act,NPC1 promoter act,SMN2 splice enh,FLuc modulator
Oc1cc(Br)ccc1C=Nc1ccc(N2CCCCC2)cc1,·,-6.1%,25.7%,0.7%,·,1.2µM*
CCCCn1c(CNC(=O)C23CC4CC(CC(C4)C2)C3)nnc1SCC(=O)Nc1ccc(F)cc1,·,·,·,·,-1.7%,-9.8%
COc1ccc(C2CC(c3ccc(OC)c(OC)c3)=NN2S(C)(=O)=O)cc1 (configuration not stated),·,?,0.501µM*,1µM*,·,8.49µM*
Cc1cccc(/C(N)=N/OC(=O)COc2ccccc2Cl)c1,1.1%,?,16.0%,22.4%,?,19µM*
CCCCC1=CC2=C(c3ccco3)C(=O)C(C)(OC(=O)c3ccc(Cl)nc3)C(=O)C2=CO1 (configuration not stated),-0.6%,·,·,·,-2.3%,·
Cc1cccc(C(=O)O/N=C(\N)c2ccccn2)c1,·,2.59µM*,3.98µM*,1.58µM*,·,0.269µM*
O=C(O)c1cccc(NC(=O)c2cccc(S(=O)(=O)N3CCc4ccccc4C3)c2)c1,0.5%,1.5%,4.2%,0.4%,-3.2%,21.3µM*
COc1ccc(CCNC(=O)COC(=O)c2cccs2)cc1,·,1.7%,3.3%,-3.5%,·,1.4%
C/C(=N\OC(=O)c1ccc(OC(C)C)cc1)c1ccc(C)c(C)c1,-2.9%,12.7%,13.2%,1.4%,-24.5%,13.5µM*
O=C(OCc1cccc([N+](=O)[O-])c1)c1ccc2ccccc2n1,1.5%,2.6%,-2.6%,-28.9%,12.5%,26.9µM*
Cc1ccc(COc2ccc3oc(-c4ccccc4)c(C(=O)O)c3c2)cc1,·,·,·,·,11.0%,10.7µM*
CCOc1ccc(S(=O)(=O)Nc2nc3ccccc3nc2Nc2ccc(N3CCOCC3)cc2)cc1,2.6%,-4.3%,-4.5%,-2.6%,-1.9%,10.7µM*
CCOC(=O)c1ccc(NC(=O)c2oc3c(c2C)-c2nn(Cc4ccccc4Cl)cc2CC3)cc1,·,·,·,·,·,-4.1%
CCCOC1CCCN(C(=O)CCc2nnc(-c3ccc4c(c3)OCO4)o2)C1 (configuration not stated),·,?,3.16µM*,?,·,?
O=C(N/N=C/c1ccc(Cl)cc1)c1cc(-c2cccnc2)nc2ccccc12,1.1%,6.0%,-17.6%,-32.1%,-25.8%,-6.7%
